The list is not random: actives were taken first. Their share in the collection is about 10%.
NIH3T3 tox: Cytotoxic Profiling in NIH 3T3 Cell Line of Diverse Libraries Using Quantitative High-Throughput Screening; NIH 3T3 viability, CellTiter-Glo ATP luminescence, 48-72 h; Potency, µM (top dose mostly 96.7 µM), inactives show at the top dose activity change, negative = cytotoxicity, most hits filed as inhibitors; 94,000 tested, 4.3% active; AID 1345082, 2018; also: % is scaled to controls: 0 for no effect and ±100 for the full control effect; nearly all actives have a fitted effect of over 55% in size
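Cells were seeded at 400 per well, treated with pin-transferred compound, and kept 48 or 72 hr at 37 °C before CellTiter-Glo addition and luminescence imaging of cellular ATP.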
FLuc inh-1: Firefly luciferase inhibition profiling of diverse chemical library using quantitative high-throughput screening; purified P. pyralis luciferase, luminescence, biochemical; Potency, µM (highest dose often 115 µM), usual class: inhibitors; 76,000 tested, 2.5% active; AID 1347043, 2019; also: % is scaled to controls: 0 for no effect and ±100 for the full control effect; nearly all actives have a fitted effect of over 65% in size
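Luminescence read by CCD imaging after purified firefly luciferase (10nM final) was added to substrate buffer holding 10uM D-luciferin and 10uM ATP, pH 7.5, pre-dosed with compound.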
hNpr1 antagonist: Natriuretic polypeptide receptor (hNpr1) antagonism - Primary qHTS; 76,000 tested, 1.6% active; Potency, µM (titrated, usually from 46.3 µM), for the others: at the top dose activity change, negative = inhibition, usual class: inhibitors; HEK293 hNpr1 GloSensor cGMP, ANP-stimulated luminescence; Atrial natriuretic peptide receptor 1 (Homo sapiens), P16066; calls by dose curve; also: % is scaled to controls: 0 for no effect and ±100 for the full control effect; nearly all actives have a fitted effect of over 60% in size
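HEK293 cells stably expressing human Npr1 and cGMP GloSensor pGS-40F, loaded 2 h with 2% GloSensor reagent, given compound 30 min at room temperature. Luminescence read before and 20 min after 0.1 nM hNppA.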
GPT2 inh: Primary qHTS assay for inhibitors of Glutamate pyruvate transaminase 2 (GPT2); Alanine aminotransferase 2 (Homo sapiens), Q8TD30; Recombinant GPT2, coupled pyruvate oxidase/HRP Amplex Red fluorescence; Potency, µM (series often up to 57.7 µM), without a hit: top-dose activity change, negative = inhibition, hits mostly inhibitors; 100,000 tested, 0.25% active; AID 1671188, 2021; also: % is scaled to controls: 0 for no effect and ±100 for the full control effect; nearly all actives have a fitted effect of over 60% in size
Target sequence (Q8TD30 whole entry, looked up): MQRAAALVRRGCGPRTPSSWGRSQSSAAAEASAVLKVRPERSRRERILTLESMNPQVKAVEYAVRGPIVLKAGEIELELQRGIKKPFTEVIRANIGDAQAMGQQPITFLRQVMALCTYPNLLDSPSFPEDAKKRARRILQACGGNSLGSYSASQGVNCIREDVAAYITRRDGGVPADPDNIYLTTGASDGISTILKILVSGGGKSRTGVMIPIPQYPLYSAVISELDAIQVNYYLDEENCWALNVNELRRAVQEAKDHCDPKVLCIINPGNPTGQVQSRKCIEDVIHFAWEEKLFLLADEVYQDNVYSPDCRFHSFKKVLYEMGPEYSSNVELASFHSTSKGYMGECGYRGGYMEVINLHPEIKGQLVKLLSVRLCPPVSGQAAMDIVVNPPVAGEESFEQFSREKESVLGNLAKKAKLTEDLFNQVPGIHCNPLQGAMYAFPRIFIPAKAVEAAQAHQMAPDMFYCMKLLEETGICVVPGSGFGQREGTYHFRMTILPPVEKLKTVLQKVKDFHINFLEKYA
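Fluorescence of coupled pyruvate oxidase/HRP/Amplex Red system (50uM Amplex, 30 min, dark) reports pyruvate formed by GPT2. Enzyme reaction: 10ng/uL GPT2, 2mM L-alanine, 250uM a-KG, 30 min room temperature, pH 7.5; 50uM AOA control.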
HEK cytotox: Cytotoxic Profiling in HEK 293 Cell Line of Diverse Libraries Using Quantitative High-Throughput Screening | 94,000 tested, 6.6% active | Potency, µM (top dose mostly 115 µM), for inactives: top-dose activity change, negative = cytotoxicity, actives largely listed as inhibitors | HEK 293 viability, ATP luminescence (CellTiter-Glo), 48-72 h | AID 1345083, 2018; also: % is scaled to controls: 0 for no effect and ±100 for the full control effect; nearly all actives have a fitted effect of over 60% in size
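Viability of HEK 293 cells, plated at 250 cells/well, was judged by cellular ATP after compound treatment for 48 or 72 hr. Luminescence was imaged 10 min after CellTiter-Glo addition at room temperature.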
FLuc SDR -ATP: Firefly luciferase (FLuc-C-HiBiT) SDR gain of signal screen - without ATP; shares compounds with FLuc inh-1; Purified FLuc-C-HiBiT, Nano-Glo HiBiT luminescence, no ATP; Potency, µM (series often up to 32.7 µM), inactives show top-dose activation (signal gain), hits mostly activators; 1,300 tested, 7.8% active; AID 1963318, 2024; also: nearly all actives have a fitted effect of over 55% in size
FLuc SDR ATP: Firefly luciferase (FLuc-C-HiBiT) SDR gain of signal screen - plus ATP; shares compounds with FLuc inh-1; purified FLuc-C-HiBiT + ATP, HiBiT complementation luminescence; Potency, µM (top dose mostly 32.7 µM), for the others: at the top dose activation (gain of signal), actives largely listed as activators; 1,300 tested, 8.7% active;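 also: signal reports ligand binding via conformational change of the enzyme rather than luciferase catalysis; % of control where 0% means no effect; nearly all actives have a fitted effect of over 55% in size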
FLuc inh-2: Firefly luciferase (FLuc-C-HiBiT) enzymatic inhibition screen - Functional assay | shares compounds with FLuc inh-1 | purified FLuc-C-HiBiT enzyme, luciferin luminescence | Potency, µM (series often up to 32.7 µM), for the others: at the highest dose activity change, negative = inhibition, hits mostly inhibitors | 1,300 tested, 42% active | AID 1963320, 2024; also: % is scaled to controls: 0 for no effect and ±100 for the full control effect; nearly all actives have a fitted effect of over 70% in size
An asterisk follows results filed as active; i = inactive; ? = inconclusive; . = no result shown; [ ] = remark or other dose. Unless noted, calls follow the shape of the dose curve; as a rule, active = well fitted curve in the direction sought with a large enough effect; inconclusive = small, poorly fitted or top-dose-only effect, or another doubt; inactive = no such curve, though single readings can be large; an effect the other way counts as inactive or inconclusive. Potency is read from the fitted curve at half-maximal effect.

SMILES	NIH3T3 tox	FLuc inh-1	hNpr1 antagonist	GPT2 inh	HEK cytotox	FLuc SDR -ATP	FLuc SDR ATP	FLuc inh-2
CCCn1c(C)cnc1CC1CCN(S(=O)(=O)c2ccc3c(c2)CCC3)C1 (centres undefined)	?	i	-6%	-1%	?	.	.	.
COc1ccc(Cl)cc1-c1ccc2c(c1)C(=O)N1C[C@H](O)C[C@H]1C(=O)N2	?	i	3%[70.6 µM]	-1%[88.5 µM]	?	.	.	.
Cc1ccn2c(Nc3ccc(C(C)C)cc3)c(-c3cccs3)nc2c1	.	.	.	.	.	17%	15%	?
COc1ccc(C(=O)Nc2cccc(-c3nc4ccccc4s3)c2)cc1	.	.	.	.	.	14%	9%	-15%
CNC(=O)c1cccc2c1CCN2C(=O)Nc1ccc(C)cc1	?	0.4µM*	6.3µM*	i	-26%	11µM*	0.44µM*	0.35µM*
CCN1C(=O)CCc2cc(NC(=O)c3ccc(C(C)C)cc3)ccc21	?	3.5µM*	?	i	?	25%	14%	?
COc1ccc(-c2cn3nc(N4CCCC(C(=O)NCc5ccccc5OC)C4)sc3n2)cc1 (centres undefined)	.	.	.	.	.	15%	13%	?
Cc1csc(NC(=O)c2nc3c(o2)CCN(Cc2cccc(F)c2)CC3)n1	?	2.8µM*	-25%[70.6 µM]	0%[88.5 µM]	50µM*	31%[49.3 µM]	?	14µM*
CCc1nc(-c2ccc(OC3CCN(C(=O)C4CC4)C3)cc2)no1 (centres undefined)	?	7.9µM*	?	i	?	27%	20%	?
CCn1c(=O)c(C(=O)Nc2ccc(C(C)=O)cc2)nc2ccccc21	.	.	.	.	.	?	?	?
CCn1ncc(C(=O)N2CCC3(CC2)CN(Cc2ccccc2)CC3CO)c1C (centres undefined)	-26%	i	-5%	-18%	?	.	.	.
Cc1ccc(NC(=O)c2ccc(CN3C(=O)NC4(CCOCC4)C3=O)cc2)cc1C	-15%	10µM*	?	i	?	?	14%	?
CC1CCCC(C)N1C(=O)c1ccc2nc(-c3ccnc(Cl)c3)oc2c1 (centres undefined)	?	.	.	3%[88.5 µM]	?	.	.	.
O=C(Nc1cccc(F)c1)Nc1ccc2n(c1=O)C[C@H]1C[C@@H]2CN(C(=O)c2ccc(F)cc2)C1	?	10µM*	-22%	1%	40µM*	14%	10%	?
Cc1ccc(-c2nc(C(=O)N3CCN(c4cc(C)ccc4C)CC3)no2)cc1	?	i	-14%	i	?	.	.	.
c1ccc(Nc2cc3c(cn2)CN(Cc2ccsc2)CCN3)cc1	56µM*	10µM*	-25%[70.6 µM]	?	?	19%[49.3 µM]	15%[49.3 µM]	14µM*
Cc1ccc(-c2cc(N3CCCN(C(=O)c4ccc5c(c4)OCO5)CC3)n[nH]2)cc1C	?	i	-16%	?	?	.	.	.
Cc1ccc(C(C)(O)c2nc3ccccc3s2)c(C)c1 (centres undefined)	.	.	.	-20%	.	.	.	.
COc1ccc(F)cc1-c1ccc(COc2ccc3c(cnn3CCC(=O)O)c2)cc1	-31%[138 µM]	22µM*	2%[70.6 µM]	5%[88.5 µM]	?	16%[49.3 µM]	10%[49.3 µM]	?
COc1ccccc1-c1cc(-c2cccnc2)c2cncn2c1	?	i	-3%[70.6 µM]	-1%[88.5 µM]	?	.	.	.
